Bioassay records as filed in PubChem BioAssay.
HPGD inh: HPGD (human) dehydrogenase inhibition | actives 4.3% (n = 150,000) | P15428 | Potency, µM, inactives show at the highest dose activity change, negative = inhibition, usual class: inhibitors | purified HPGD, NADH fluorescence kinetic, PGE2 substrate; note: potency is the fitted concentration of half-maximal effect
Target sequence (P15428 whole entry, looked up): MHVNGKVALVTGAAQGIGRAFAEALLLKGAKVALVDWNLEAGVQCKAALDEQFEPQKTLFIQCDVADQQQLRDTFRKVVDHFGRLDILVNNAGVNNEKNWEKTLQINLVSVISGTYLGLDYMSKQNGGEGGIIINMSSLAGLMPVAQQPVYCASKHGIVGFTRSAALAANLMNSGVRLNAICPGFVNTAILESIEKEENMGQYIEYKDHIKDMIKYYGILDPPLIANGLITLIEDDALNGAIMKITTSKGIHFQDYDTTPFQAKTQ
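NADH formation kinetics: reaction with 30 uM PGE2 and 1 mM NAD+ (final), 20 nM enzyme, Tris-HCl pH 8 with Tween 20, after 15 min compound preincubation at room temperature. Fluorescence change, last versus first of five reads.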
LMNA splice mod: modulators of lamin A splicing; HeLa LMNA splicing GFP/RFP minigene ratio, 48 h; Potency, µM (doses to about 46.1 µM), for the others: at the top dose ratio change, negative = inhibition, hits mostly inhibitors; AID 1487; actives 0.01% (n = 200,000); active = well fitted inhibition curve with a large enough effect in the signal ratio, with a control signal flat, not every such curve was filed as active; inconclusive = small, poorly fitted or top-dose-only effect, or effect the other way, or a change in a side signal; the % refers to the signal ratio; note: potency is the fitted concentration of half-maximal effect
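S3 HeLa cells stably expressing lamin A-EGFP splicing minigene plus DsRed2, 600 cells/well, 48 h compound exposure at 37C. Laser-scanning cytometry; analysed as GFP (500-530 nm)/RFP (575-640 nm) total intensity ratio; 0.5% DMSO vehicle.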
ALOX12 inhib: inhibitors of human 12-lipoxygenase (ALOX12) | purified 12-hLO, xylenol orange hydroperoxide absorbance | Potency, µM (titrated, usually from 57.1 µM), for the others: top-dose activity change, negative = inhibition, actives largely listed as inhibitors | actives 0.12% (n = 150,000) | AID 1452; active = well fitted inhibition curve with a large enough effect; inconclusive = small, poorly fitted or top-dose-only effect; note: potency is the fitted concentration of half-maximal effect; nearly all actives have a fitted effect of over 55% in size
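Purified human 12hLO (150 nM final) was preincubated with compounds for 15 min at room temperature in 25 mM Hepes pH 7.0, 0.01% Triton X-100, then reacted with 40 uM arachidonic acid for 30 min. Hydroperoxide was detected with ferrous iron/xylenol orange.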
PNC assembly inh: inhibitors of perinucleolar compartment assembly | AID 2417 | PC3M PTB-GFP, PNC prevalence imaging, 16 h; active compounds read low | actives 3.1% (n = 140,000) | activity change (PNC), negative = inhibition, % at 10 µM;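 active = readout at or below -70, meaning at least 70% loss of cells showing the perinucleolar compartment, a nuclear body marking cancer cells; inconclusive = readout between -30 and a set limit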;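 note: plate controls were DMSO wells for no effect and camptothecin positive control wells for full effect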
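Read-out is percentage of cells bearing a perinucleolar compartment, from automated 20x imaging of fixed, Hoechst-stained PC3M PTB-GFP cells. Cells were seeded 4 h, then exposed 16 h to compound (23 nl of library stock) in duplicate plates.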
ALDH1A1 inh: inhibitors of human aldehyde dehydrogenase 1A1. P00352. Purified ALDH1A1, NADH fluorescence, propionaldehyde substrate. Potency, µM (titrated, usually from 75.3 µM), for the others: at the top dose activity, negative = inhibition, hits mostly inhibitors. actives 7.3% (n = 220,000). AID 1030;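 note: potency is the fitted concentration of half-maximal effect; plate controls were no enzyme wells and a reference inhibitor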
Target sequence (P00352 whole entry, looked up): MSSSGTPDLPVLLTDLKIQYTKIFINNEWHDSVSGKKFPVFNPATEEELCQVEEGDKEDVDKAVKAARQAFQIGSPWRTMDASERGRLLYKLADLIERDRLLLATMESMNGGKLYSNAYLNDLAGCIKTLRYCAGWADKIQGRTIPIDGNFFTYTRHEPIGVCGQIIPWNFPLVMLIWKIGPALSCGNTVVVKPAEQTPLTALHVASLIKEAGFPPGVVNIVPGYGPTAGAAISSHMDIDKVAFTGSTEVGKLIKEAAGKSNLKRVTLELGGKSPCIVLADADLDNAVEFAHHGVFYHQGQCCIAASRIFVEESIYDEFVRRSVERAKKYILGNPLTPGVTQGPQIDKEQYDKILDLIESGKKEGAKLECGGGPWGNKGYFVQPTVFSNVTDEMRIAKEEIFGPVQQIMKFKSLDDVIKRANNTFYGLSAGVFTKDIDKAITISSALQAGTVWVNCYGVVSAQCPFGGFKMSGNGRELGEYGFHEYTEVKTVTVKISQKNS
Active calls of the source: *; ? = inconclusive; nt = no result shown; ! = not confirmed by another sample; [ ] = remark or other dose. This is a sample that favours compounds with a hit; in the whole collection about 10% have one here. Unless noted, calls come from the whole dose curve; as a rule, active = well fitted inhibition curve with a large enough effect (not every such curve was filed as active); inconclusive = small, poorly fitted or top-dose-only effect, or another doubt; inactive = no such curve, though single readings can be large or run the other way. Unless noted, % is set by controls: 0 for no effect and ±100 for the full control effect.

SMILES	HPGD inh	LMNA splice mod	ALOX12 inhib	PNC assembly inh	ALDH1A1 inh
O=C(Nc1nc2ccccc2s1)C1CCCO1 (stereo unspecified)	-2.8%	0.5%	-2.4%	?	-6.8%
CCOc1ccc(N2C(=O)CC(Sc3n[nH]c(-c4ccccc4)n3)C2=O)cc1 (stereo unspecified)	nt	?	nt	nt	0.447µM*
Cc1cccc(C(=O)NNc2ncnc3c2cnn3-c2ccc(C)c(Cl)c2)c1	nt	-6.7%[46 µM]	nt	nt	nt
CC(C)NC(=O)c1nn(C)c2c1CS(=O)(=O)c1ccccc1-2	nt	26.3%[46 µM]	nt	nt	nt
Cc1cc(C=O)c(C)n1-c1cccc(C(=O)O)c1	nt	?	nt	nt	-3.1%
CCn1c(SCC(N)=O)nnc1-c1ccc(S(=O)(=O)N2CCN(C)CC2)cc1	-13.1%	-10.2%	-2.6%	?	?
CCCCN1C(=O)/C(=C/C=C2/CC(C)(C)CN2C)SC1=S	-3.8%	?	-0.7%	-25.0	6.31µM*
O=C(CSc1ccc(-c2ccco2)nn1)c1cccc([N+](=O)[O-])c1	-23.2%	?	-2.2%	43.9	22.4µM*
CC(CCN(C)C)OC(=O)c1ccc(C(C)c2ccccc2)o1 (stereo unspecified)	-5.8%	?	3.3%	-106.9*	39.8µM*
Oc1ccc(N2CCN(c3ncnc4sc5c(c34)CCC5)CC2)cc1	-18.9%	?	?	?	?
NC(Cn1ccc(=O)c(O)c1)C(=O)O (stereo unspecified)	-6.1%	nt	-3.3%	nt	8.4%
COC(=O)C1(C(=O)OC)C/C=C\C/C=C\c2ccccc2[C@@H]1C[N+](=O)[O-]	-5.3%	nt	2.9%	nt	2.3%
Cn1c(=O)oc2cc(S(=O)(=O)N3CCCC(C(=O)N4CC=C(c5ccccc5)CC4)C3)ccc21 (stereo unspecified)	14.1µM*	?	0.4%	?	?
Cc1cc(C)n(-c2nc(N(c3ccccc3)c3ccccc3)nc(-n3nc(C)cc3C)n2)n1	-29.9%	-2.4%	13.8%	-100.0*	6.8%
O=C(COc1ccccc1)N1CCN=C1c1ccccc1	-4.3%	13.0%	-2.6%	13.5	7.7%
Cc1ccc(NC(=O)C2CCCN(S(=O)(=O)c3ccc4c(c3)CCCC(=O)N4)C2)cc1N(C)C (stereo unspecified)	nt	-7.4%[46 µM]	nt	nt	nt
IC(I)I	-13.4%	-27.3%	-0.4%	nt	12.6µM*
Cn1c(=O)[nH]c(=O)c2c1nc(N1CCCCC1)n2CCCSc1nnnn1-c1ccccc1	-12.8%	-6.2%	-1.7%	?	7.94µM*
CCCCCCNC(=O)CC(c1ccccc1)c1cc(Br)ccc1O (stereo unspecified)	8.91µM*	?	-9.2%	3.5	0.3%
C/C=C1\CC2C=CC1C2 (stereo unspecified)	-8.7%	nt	-2.6%	nt	-13.1%
Cc1ccc(NC(=O)CSC2=C(C#N)C(c3ccco3)C3=C(CC(C)(C)CC3=O)N2)cc1 (stereo unspecified)	-9.9%	?	-12.4%	-25.2	12.6µM*
CCOc1ccc(-c2cc3c(=O)n(CC(=O)Nc4c(C)cccc4C)ccn3n2)cc1	nt	0.9%[46 µM]	nt	nt	nt
CCOCCCNC(=O)Cn1ncc2c([nH]c3ccccc32)c1=O	nt	-11.4%[46 µM]	nt	nt	nt
O=[N+]([O-])c1ccc2nc(SCc3ccccc3Cl)sc2c1	-12.1%	10.0%	-2.3%	99.3	?
Cc1cc(-c2n[nH]c(=S)n2/N=C/c2sccc2C)n[nH]1	22.4µM*	-5.1%	-6.7%	-22.8	-3.9%
SMILES	HPGD inh	LMNA splice mod	ALOX12 inhib	PNC assembly inh	ALDH1A1 inh
CCN(CC)CCNC(=O)C(=O)NCC(c1cccnc1)N1CCN(c2ccc(F)cc2)CC1 (stereo unspecified)	nt	18.3%[46 µM]	nt	nt	nt
Cc1cccc(C)c1-n1c(C)cc(/C=N/NC(=O)c2ccncc2)c1C	-10.1%	22.6%	-1.2%	?	28.2µM*
COc1ccc(-c2nc3oc4cc(OC)ccc4c(=O)c3c(=O)n2Cc2ccco2)cc1	?	?	-2.0%	16.1	?
Cc1nc2cnc(N3CCN(C)CC3)nc2n(C2CC2)c1=O	nt	5.2%	nt	nt	?
O=C(NCc1cccs1)C12CC3CC(CC(C3)C1)C2	nt	nt	nt	nt	-4.5%
COc1ccccc1-c1cc(C(F)(F)F)nc(S(=O)(=O)CCCC(=O)Nc2cc(C)on2)n1	?	-21.2%	-4.5%	-10.1	?
COc1ccc(CN=C2NN=C(c3ccccc3)CS2)cc1	nt	7.3%[9.22 µM]	nt	nt	4.47µM*
COc1ccc(NC(=S)Nc2ccc(N)c([N+](=O)[O-])c2)cc1	?	2.5%	-2.8%	-20.9	25.1µM*
COc1ccc(C(C)=O)cc1CSc1nc2ccccc2c(=O)n1-c1ccccc1	-11.3%	-1.3%	6.0%	?	?
Cc1ccc(NC(=O)c2ccccc2O)cc1	-16.0%	?	5.9%	-100.0*	10.2%
C=CCn1cc(C(=O)NCC2CCCO2)c(=O)c2cc(S(=O)(=O)N3CCCCCC3)ccc21 (stereo unspecified)	-11.2%	5.9%	-1.5%	-1.9	12.6µM*
Cc1cccc(C(=O)Nc2nnc(S(=O)(=O)N(C)c3ccccc3C)s2)c1	nt	-4.8%[46 µM]	nt	nt	nt
CCCCN(C)C(=O)c1coc(=O)c2ccccc12	22.4µM*	-8.8%	-5.0%	-0.3	-2.8%
C=CCNC(=O)c1sc(=S)n(-c2ccc(C(=O)OCC)cc2)c1N	15.8µM*	-12.6%	-20.7%	23.4	12.6µM*
O=C(CN1CCCCCC1)Nc1ccccc1F	-20.6%	-8.1%	-5.2%	-84.6*	?
Cc1nc2ccccc2c(=O)n1-c1ccc(NC(=O)C(F)(F)F)cc1	nt	24.7%[46 µM]	nt	nt	nt
O=C(CC1C(=O)NCCN1CC1CCCCC1)NCc1ccc(Cl)cc1 (stereo unspecified)	nt	?	nt	nt	20µM*
COc1ccc(-c2cc(C(C)=O)c(C)n2CCC(=O)NCc2ccc(F)cc2)cc1	nt	-2.4%[46 µM]	nt	nt	nt
CCCCc1nc2c(c3c1C[C@H](C)OC3)CN(C(=O)NCCCC(=O)OCC)CC2	-4.6%	-6.0%[9.22 µM]	-0.8%[11.4 µM]	nt	9.4%[13.5 µM]
C=CCn1c(SC2CCOC2=O)nc2sc(C)c(C)c2c1=O (stereo unspecified)	-25.8%	-1.4%	-6.1%	-80.4*	1.9%
CCOc1ccc(S(=O)(=O)N2CCN(c3ccc(OC)cc3)CC2)c2cccnc12	-2.5%	?	-17.3%	3.6	-8.2%
Cc1ccco1	-8.2%	nt	-2.0%	nt	3.3%
O=S1(=O)CCC(NC(=S)NC2CCS(=O)(=O)C2)C1 (stereo unspecified)	-9.5%	?	-2.5%	47.7	3.5%
COc1cc2c(cc1OC)CN(c1ccc(-c3ccccc3OC)nn1)CC2	35.5µM*	?	-5.0%	-17.3	-2.2%
O=C(N[C@H](CO)[C@H](O)c1ccc([N+](=O)[O-])cc1)C(Cl)Cl	-10.8%	nt	-1.3%	nt	14.1µM*!
